Measurements from ChEMBL document CHEMBL3988442, “University of Dundee, Small-Polar-MMV Screening Library” (2021).
For part of these data: Results with a measured potency or affinity are listed apart.

Legend:
Set-up in all cases: scale not given: direction of the effect not stated beside the values
[1] = molecular target: Protein translocase subunit SecA (Escherichia coli (strain K12)) (UniProt P10408); test: Assay to Identify E. coli SecA ATPase Inhibitors; format: functional; conditions: 30 µM
[2] = molecular target: T1, Ubiquitin-activating enzyme e1, putative (Leishmania donovani (strain BPK282A1)) (UniProt E9BSI1); test: Leishmania donovani Ubiquitin Activating Enzyme (LdE1); format: functional; conditions: 30 µM
T1 sequence (whole entry): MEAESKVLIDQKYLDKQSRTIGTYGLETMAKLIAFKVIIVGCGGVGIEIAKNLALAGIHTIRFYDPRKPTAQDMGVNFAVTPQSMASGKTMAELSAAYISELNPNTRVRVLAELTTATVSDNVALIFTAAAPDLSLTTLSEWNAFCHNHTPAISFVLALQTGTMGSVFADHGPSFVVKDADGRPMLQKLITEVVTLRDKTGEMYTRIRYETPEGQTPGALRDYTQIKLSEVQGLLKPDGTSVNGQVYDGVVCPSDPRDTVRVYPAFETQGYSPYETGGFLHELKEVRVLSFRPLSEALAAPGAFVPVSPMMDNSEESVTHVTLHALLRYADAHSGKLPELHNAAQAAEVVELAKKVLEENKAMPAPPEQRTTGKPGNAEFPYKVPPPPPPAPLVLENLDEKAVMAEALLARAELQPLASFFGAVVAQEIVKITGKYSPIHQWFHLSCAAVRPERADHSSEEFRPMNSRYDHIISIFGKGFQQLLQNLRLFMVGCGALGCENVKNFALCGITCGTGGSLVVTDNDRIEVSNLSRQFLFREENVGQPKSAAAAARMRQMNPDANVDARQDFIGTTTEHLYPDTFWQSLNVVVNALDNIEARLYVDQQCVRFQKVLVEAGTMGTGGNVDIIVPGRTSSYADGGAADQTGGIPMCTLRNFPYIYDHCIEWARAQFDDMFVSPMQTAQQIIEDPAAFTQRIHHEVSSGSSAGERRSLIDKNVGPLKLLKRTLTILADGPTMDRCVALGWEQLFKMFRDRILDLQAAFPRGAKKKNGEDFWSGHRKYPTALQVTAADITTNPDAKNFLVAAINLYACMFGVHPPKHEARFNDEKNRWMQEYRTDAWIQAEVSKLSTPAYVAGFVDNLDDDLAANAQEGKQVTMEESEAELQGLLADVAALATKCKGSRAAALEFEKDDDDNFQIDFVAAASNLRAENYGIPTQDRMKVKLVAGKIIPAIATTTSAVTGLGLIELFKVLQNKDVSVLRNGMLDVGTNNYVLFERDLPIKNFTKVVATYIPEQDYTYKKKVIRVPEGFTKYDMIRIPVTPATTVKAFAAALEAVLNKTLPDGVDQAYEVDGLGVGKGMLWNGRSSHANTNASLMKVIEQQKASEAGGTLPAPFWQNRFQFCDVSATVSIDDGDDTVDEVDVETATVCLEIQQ

[3] = molecular target: AMP-activated protein kinase, AMPK (Homo sapiens) (UniProt P54646+O43741+P54619+Q9UGJ0+Q9Y478+Q13131+Q9UGI9); test: AMP-dependent Kinase enzyme assay. An in vitro enzyme assay that detects ADP turnover that is directly proportional to AMPK activity. This uses naive AMPK that is activated during the assay with MK-8722; format: functional; conditions: 30 µM
[4] = molecular target: Sialic acid-binding Ig-like lectin 9 (Homo sapiens) (UniProt Q9Y336); test: Hs-Siglec9 ALPHAscreen SOP 20170721; conditions: 10 µM
Trypanosoma cruzi = test: Trypanosoma cruzi phosphomannomutase and mannose-1-phosphate guanylyltransferase assay; format: functional; conditions: 10 µM
[5] = molecular target: T2, Arginase-2, mitochondrial (Homo sapiens) (UniProt P78540); test: in vitro enzyme assay to detect the production of urea directly proportional to the activity of Arginase II; format: functional; conditions: 33.3 µM; note: in the data most compounds retested in dose-response had high values
T2 sequence (whole entry): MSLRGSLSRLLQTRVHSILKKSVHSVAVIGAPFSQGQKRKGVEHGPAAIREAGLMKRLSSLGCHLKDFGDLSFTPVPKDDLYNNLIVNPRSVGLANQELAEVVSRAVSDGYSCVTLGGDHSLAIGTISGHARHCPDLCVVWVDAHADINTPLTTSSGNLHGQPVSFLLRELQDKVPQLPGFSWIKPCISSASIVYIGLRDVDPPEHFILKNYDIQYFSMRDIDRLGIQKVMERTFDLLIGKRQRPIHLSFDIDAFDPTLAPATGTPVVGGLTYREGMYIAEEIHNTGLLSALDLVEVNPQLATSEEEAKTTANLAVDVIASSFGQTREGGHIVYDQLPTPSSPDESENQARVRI

[6] = molecular target: T3, Proteasome subunit beta (Trypanosoma cruzi) (UniProt O96673); test: Trypanosoma cruzi proteasome chymotrypsin-like activity (TcProtChymo) assay.; note: in the data most compounds retested in dose-response had high values; format: functional; conditions: 9.37 µM
T3 sequence (whole entry): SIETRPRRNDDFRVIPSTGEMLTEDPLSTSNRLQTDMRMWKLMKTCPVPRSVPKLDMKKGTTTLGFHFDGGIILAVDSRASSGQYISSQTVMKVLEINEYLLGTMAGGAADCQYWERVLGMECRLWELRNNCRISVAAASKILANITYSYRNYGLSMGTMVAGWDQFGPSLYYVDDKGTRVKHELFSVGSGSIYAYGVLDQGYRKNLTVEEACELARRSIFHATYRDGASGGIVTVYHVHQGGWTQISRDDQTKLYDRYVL

Homo sapiens = organism: Homo sapiens; test: To identify inhibition of the IFN signalling (Jak-Stat) pathway via expression of an eGFP reporter gene under the control of an IFN-stimulated response element (ISRE) containing MxA promoter.; format: functional; conditions: 30 µM
[7] = molecular target: T4, Tyrosyl-tRNA synthetase, putative (Trypanosoma cruzi (strain CL Brener)) (UniProt Q4DSP6); test: Trypanosoma cruzi tyrosyl tRNA synthetase (TcYRS) _High Tyrosine SOP; format: functional; conditions: 30 µM; note: in the data most compounds retested in dose-response had high values
T4 sequence (whole entry): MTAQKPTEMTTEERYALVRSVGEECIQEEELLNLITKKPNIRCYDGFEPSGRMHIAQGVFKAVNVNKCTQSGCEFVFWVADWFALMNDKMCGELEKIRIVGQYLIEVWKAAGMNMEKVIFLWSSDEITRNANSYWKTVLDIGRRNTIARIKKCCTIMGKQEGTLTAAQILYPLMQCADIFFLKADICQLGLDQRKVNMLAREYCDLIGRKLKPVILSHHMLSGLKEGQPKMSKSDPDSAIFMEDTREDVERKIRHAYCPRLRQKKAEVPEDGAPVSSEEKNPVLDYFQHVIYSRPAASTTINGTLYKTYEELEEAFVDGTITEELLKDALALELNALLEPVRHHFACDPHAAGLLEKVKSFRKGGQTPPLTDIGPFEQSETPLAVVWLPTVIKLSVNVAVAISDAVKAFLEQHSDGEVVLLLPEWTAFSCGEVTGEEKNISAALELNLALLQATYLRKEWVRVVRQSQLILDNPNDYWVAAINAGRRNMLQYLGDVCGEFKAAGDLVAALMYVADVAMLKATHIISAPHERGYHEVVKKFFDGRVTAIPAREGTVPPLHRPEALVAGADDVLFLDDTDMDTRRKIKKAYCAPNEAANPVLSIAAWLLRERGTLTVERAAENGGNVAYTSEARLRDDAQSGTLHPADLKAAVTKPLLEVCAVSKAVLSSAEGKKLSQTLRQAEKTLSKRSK

[8] = molecular target: T4, Tyrosyl-tRNA synthetase, putative (Trypanosoma cruzi (strain CL Brener)); test: Trypanosoma cruzi tyrosyl tRNA synthetase (TcYRS) SOP; format: functional; conditions: 30 µM
[9] = molecular target: Chromo domain-containing protein 1 (Saccharomyces cerevisiae (strain ATCC 204508 / S288c) (Baker's yeast)) (UniProt P32657); test: ScCHD-1 Enzyme Inhibition Assay; format: functional; conditions: 30 µM; note: in the data most compounds retested in dose-response had high values
Chromo domain-containing protein 1 (Saccharomyces cerevisiae (strain ATCC 204508 / S288c) (Baker's yeast)), sequence (P32657 whole entry, the tested form may be a part): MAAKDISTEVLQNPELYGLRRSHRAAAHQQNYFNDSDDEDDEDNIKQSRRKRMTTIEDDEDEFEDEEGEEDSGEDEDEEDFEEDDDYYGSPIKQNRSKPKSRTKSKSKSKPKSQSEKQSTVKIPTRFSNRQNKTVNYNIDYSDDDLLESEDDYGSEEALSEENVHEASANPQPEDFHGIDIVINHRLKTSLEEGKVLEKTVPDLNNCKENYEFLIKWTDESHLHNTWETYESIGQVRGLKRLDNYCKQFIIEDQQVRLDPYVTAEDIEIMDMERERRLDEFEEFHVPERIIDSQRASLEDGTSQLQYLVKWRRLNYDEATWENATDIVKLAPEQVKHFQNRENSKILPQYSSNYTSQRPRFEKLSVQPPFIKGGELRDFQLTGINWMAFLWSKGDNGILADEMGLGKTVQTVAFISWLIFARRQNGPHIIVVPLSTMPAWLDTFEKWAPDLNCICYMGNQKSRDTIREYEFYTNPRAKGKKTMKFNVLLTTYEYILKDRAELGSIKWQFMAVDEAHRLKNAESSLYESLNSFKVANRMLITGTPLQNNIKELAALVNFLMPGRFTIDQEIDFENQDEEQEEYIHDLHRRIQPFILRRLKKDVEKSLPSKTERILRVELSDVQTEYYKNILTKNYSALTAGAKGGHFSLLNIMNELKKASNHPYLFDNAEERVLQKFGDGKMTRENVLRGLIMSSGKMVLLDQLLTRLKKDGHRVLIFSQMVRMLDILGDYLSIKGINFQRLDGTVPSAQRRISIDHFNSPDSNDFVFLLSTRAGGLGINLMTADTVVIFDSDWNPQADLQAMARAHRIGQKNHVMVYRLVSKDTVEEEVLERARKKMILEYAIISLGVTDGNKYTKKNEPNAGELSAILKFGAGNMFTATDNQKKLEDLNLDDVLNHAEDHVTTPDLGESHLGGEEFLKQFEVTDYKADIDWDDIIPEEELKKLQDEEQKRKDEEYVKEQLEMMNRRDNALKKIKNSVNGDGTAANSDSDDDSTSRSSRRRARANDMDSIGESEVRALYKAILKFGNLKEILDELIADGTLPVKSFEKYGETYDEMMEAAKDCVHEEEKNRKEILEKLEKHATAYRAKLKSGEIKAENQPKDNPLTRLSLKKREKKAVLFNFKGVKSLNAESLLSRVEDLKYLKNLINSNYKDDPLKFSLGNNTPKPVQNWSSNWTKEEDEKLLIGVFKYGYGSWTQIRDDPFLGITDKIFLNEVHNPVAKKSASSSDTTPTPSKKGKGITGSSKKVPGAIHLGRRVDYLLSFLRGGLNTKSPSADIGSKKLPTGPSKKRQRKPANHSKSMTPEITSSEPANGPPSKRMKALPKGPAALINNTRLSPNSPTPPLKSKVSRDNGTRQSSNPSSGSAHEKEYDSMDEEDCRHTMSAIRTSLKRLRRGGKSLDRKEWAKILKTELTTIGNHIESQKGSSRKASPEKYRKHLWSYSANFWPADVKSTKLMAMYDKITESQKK

Protein translocase subunit SecA (Escherichia coli (strain K12)), sequence (P10408 whole entry): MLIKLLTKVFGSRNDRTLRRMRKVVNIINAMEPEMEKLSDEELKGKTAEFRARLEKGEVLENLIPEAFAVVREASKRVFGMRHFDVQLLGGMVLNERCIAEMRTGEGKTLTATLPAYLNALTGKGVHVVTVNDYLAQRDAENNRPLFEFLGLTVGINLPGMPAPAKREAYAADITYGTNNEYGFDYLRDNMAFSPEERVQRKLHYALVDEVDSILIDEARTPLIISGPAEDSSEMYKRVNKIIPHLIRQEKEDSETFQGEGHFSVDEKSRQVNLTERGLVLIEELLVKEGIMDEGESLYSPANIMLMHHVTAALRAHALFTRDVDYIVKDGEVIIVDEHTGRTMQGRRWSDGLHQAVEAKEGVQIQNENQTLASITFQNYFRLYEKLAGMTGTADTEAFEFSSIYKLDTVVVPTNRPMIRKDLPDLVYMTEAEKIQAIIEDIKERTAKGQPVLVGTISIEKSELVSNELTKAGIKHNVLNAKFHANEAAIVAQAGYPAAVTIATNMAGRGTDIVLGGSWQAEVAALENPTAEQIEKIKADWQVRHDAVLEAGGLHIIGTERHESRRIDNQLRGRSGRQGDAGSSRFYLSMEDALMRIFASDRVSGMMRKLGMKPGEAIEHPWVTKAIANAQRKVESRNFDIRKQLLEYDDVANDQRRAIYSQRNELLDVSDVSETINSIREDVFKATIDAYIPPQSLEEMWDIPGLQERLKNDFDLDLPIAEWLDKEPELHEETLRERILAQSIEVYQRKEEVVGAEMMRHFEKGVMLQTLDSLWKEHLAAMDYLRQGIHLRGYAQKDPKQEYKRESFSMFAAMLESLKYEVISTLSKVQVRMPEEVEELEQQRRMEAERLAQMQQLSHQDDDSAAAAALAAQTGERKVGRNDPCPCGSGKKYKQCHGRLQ
Sialic acid-binding Ig-like lectin 9 (Homo sapiens), sequence (Q9Y336 whole entry): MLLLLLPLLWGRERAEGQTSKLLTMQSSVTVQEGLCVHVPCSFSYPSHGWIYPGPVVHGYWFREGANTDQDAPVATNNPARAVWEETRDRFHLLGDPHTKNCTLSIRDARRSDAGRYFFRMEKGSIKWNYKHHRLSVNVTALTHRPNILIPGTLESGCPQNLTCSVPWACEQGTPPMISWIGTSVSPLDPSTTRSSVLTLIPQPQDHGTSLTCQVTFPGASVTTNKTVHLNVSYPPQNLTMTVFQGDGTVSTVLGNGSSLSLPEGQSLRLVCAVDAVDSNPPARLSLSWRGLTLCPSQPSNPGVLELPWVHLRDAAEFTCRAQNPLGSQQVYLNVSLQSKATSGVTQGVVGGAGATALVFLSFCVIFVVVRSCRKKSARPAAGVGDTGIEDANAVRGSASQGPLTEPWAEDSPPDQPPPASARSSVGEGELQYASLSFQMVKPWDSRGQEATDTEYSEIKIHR

| SMILES | Percent Effect [1] | Percent Effect [2] | Percent Effect [3] | Percent Effect [4] | Percent Effect (Trypanosoma cruzi) | Percent Effect [5] | Percent Effect [6] | Percent Effect (Homo sapiens) | Percent Effect [7] | Percent Effect [8] | Percent Effect [9] |
| --- | --- | --- | --- | --- | --- | --- | --- | --- | --- | --- | --- |
| Cc1ccc(C(O)CNCc2c(C(C)C)nn(C)c2N(C)C)cc1 (stereo unspecified) | -7.17% | 13% | -5.78% | 6.38% | 7.87% | -3.56% | 10.1% | -0.105% | 10.7% | 19.5% | -7.91% |
| CC(C)Cc1cc(C(=O)N2CCCC(n3cncn3)C2)[nH]n1 (stereo unspecified) | -1.38% | 11.4% | 6.88% | -0.206% | 1.33% | 10.1% | 2.4% | 0.485% | 5.21% | 12.7% | -22.3% |
| COCC(=O)N1CCCC2(CCN(c3ccsc3)C2=O)C1 (stereo unspecified) | -5.59% | 2.67% | 5.83% | -0.603% | -1.18% | -0.699% | -5.73% | 26.1% | 0% | -1.28% | 4.35% |
| Cc1cnn(CC2CN(Cc3cccc(OCC(N)=O)c3)CCO2)c1 (stereo unspecified) | -3.33% | -5.2% | 0.653% | 4.26% | -7.3% | 5.34% | -2.53% | 23.4% | 3.88% | -2.44% | 1.45% |
| Cc1n[nH]cc1CNc1ccc2c(c1)CN(C(=O)OC(C)(C)C)CC2 | -2.19% | 5.2% | -9.51% | 0.686% | 2.26% | -8.28% | 15.5% | 68.8% | 2.15% | 3.7% | -6.66% |
| N#Cc1ncn(CC(=O)Nc2cc(Cl)ccc2F)n1 | -7.02% | 13.7% | 6.62% | 0.779% | 1.59% | -4.79% | 1.8% | -12.8% | 3.12% | 6.17% | 1.6% |
| CC(=O)N1CCN(Cn2nc(-c3ccc(F)cc3)oc2=O)CC1 | -3.09% | 23.4% | -4.67% | -7.73% | -2.25% | 0.712% | 8.11% | 15% | 9.71% | 21.9% | -10.3% |
| CN(C)C(=O)N1C[C@@H]2CCCO[C@@H]2[C@H](N(C)Cc2ccco2)C1 | -3.04% | 13.7% | 2.03% | 7.85% | 6.55% | -5.99% | 8.99% | -3.94% | 4.17% | 13.6% | -11.2% |
| CN(Cc1nnc(C2CC2)n1C)C1CCN(CCc2cccs2)C1 (stereo unspecified) | -0.668% | 5.48% | -3.64% | 3.02% | 8.33% | 0% | 15.5% | -8.16% | 2.08% | 6.17% | -3.22% |
| CCc1ccc(NC(=O)c2cnc(N3CCN(C)CC3)nc2C)cc1 | -3.08% | 20.8% | -8.09% | -20.9% | 4.63% | -0.645% | 8.01% | 15.9% | 2.12% | 11.5% | -10.8% |
| O=C(C1CCC1)N1CCN(C(=O)c2cnccn2)[C@H]2CS(=O)(=O)C[C@H]21 | -0.271% | 13.5% | -3.89% | 16.5% | 7.34% | 0.476% | 9.65% | 3.49% | 4.76% | 17.1% | -3.81% |
| CC(NC(=O)Nc1cc(F)ccc1N1CCCCC1)c1nncn1C (stereo unspecified) | -4.95% | 5.41% | -5.33% | -3.53% | -3.49% | 2.81% | -3.78% | 1.69% | 1.48% | 1.24% | -2.66% |
| CCOCC1CN(S(C)(=O)=O)Cc2cnn(C)c21 (stereo unspecified) | -0.898% | 16% | -7.73% | 10.1% | 5.79% | -43.9% | 10.8% | -2.61% | 4.17% | 12.5% | -7.93% |
| Cn1cc(CN2CCC3(CCCN(Cc4ccccn4)C3)CC2)cn1 | -1.45% | -5.48% | -0.391% | 0.486% | 2.98% | 1.2% | 4.54% | -10.8% | 3.12% | 1.24% | 3.63% |
| CCOC[C@H]1CC[C@H]2[C@H](CCN2C(=O)c2ccncc2F)O1 | -2.56% | 2.7% | 3.1% | -3.88% | 1.07% | 3.72% | 5.92% | -17.8% | 2.15% | 3.7% | -2.81% |
| CN(C)CC1(O)CCN(S(=O)(=O)c2ccc(F)cc2)C1 (stereo unspecified) | -4.76% | 20.3% | 6.17% | -4.76% | 3.36% | -3.94% | 17.3% | 10.1% | 5.38% | 9.09% | 65.3% |
| O=C(NCCN1CCCc2ccccc21)c1scnc1Cl | -4.96% | 2.63% | 0.379% | -2.42% | 2.52% | -0.719% | 2.96% | -9.38% | 7.39% | 1.24% | 3.5% |
| O=C1COC2(CCN(Cc3cccs3)CC2)CN1c1ccccc1 | -2.08% | 5.48% | 0.847% | 2.36% | -1.39% | -2.4% | 7.62% | -0.737% | 3.12% | 3.7% | -0.651% |
| Cc1nn(C)c(C)c1CC(=O)N1CCCC(n2cccn2)C1 (stereo unspecified) | -2.93% | -5.26% | -2.25% | -1.17% | 6.26% | -5.4% | 2.12% | -14.2% | 3.45% | 3.7% | 0.321% |
| O=C(c1cccnc1-n1cncn1)N1CCN(CC2CC2)CC1 | -2.35% | 16.2% | -2.56% | 20.3% | 5.79% | 1.91% | 11.9% | 1.6% | 3.7% | 9.76% | -2.97% |
| CCN(CC)C(=O)CCn1ncc2c(Cl)cccc21 | -0.381% | 1.33% | 3.83% | 7.06% | -5.89% | -17.1% | 16.1% | 0.421% | 0% | 2.56% | -11.2% |
